Compound activity as filed in PubChem.
Shown are actives, neighbours in structure and some others; about 0.81% of the full set was active somewhere.
IDE act – human IDE activators in live cells, primary screen, fluorescence polarization, HEK cells, FAbeta-B substrate; activation, % at 5.96 µM; actives 0.073% (n = 340,000); Insulin-degrading enzyme (Homo sapiens), P14735; FAbeta-B cleavage; 0% vehicle, 100% cell-free pure enzyme wells;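 active = activation above the mean of all tested compounds plus 3 SD, set per screening campaign, cut at about 17% in these data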
Target sequence (P14735 whole entry, looked up): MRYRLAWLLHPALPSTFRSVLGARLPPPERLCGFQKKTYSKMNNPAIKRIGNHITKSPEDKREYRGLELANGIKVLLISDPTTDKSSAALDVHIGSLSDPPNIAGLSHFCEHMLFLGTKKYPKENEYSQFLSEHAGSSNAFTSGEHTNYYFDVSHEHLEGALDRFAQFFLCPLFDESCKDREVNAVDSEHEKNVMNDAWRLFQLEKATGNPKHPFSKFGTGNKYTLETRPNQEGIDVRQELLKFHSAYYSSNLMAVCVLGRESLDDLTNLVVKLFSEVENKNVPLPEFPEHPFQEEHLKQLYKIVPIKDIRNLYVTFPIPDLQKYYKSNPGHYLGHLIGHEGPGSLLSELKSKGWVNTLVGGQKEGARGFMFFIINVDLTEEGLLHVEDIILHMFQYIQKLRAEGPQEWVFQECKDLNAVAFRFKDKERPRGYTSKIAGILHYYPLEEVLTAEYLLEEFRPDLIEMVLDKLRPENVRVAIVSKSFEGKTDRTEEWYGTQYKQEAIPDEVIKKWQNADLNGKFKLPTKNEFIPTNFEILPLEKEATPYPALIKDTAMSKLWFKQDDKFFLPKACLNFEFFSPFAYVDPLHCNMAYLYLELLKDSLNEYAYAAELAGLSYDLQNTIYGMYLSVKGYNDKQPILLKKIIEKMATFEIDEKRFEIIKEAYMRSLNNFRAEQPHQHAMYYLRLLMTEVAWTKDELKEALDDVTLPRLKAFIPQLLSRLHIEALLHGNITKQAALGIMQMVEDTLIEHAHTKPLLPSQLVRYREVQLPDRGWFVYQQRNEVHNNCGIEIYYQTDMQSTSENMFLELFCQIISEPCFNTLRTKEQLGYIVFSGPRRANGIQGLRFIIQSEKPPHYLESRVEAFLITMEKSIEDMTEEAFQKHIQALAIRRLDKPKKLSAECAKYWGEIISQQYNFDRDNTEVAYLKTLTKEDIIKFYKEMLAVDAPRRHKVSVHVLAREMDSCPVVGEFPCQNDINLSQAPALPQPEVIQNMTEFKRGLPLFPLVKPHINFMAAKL
C-LANA FP – inhibitors of KSHV C-LANA binding to DNA, primary screen, biochemical, fluorescence polarization, FAM-LBS DNA, MBP-C-LANA, single point. Kaposi's sarcoma herpesvirus LANA C-terminal domain (residues 932-1162) DNA binding. inhibition, % at 9 µM. actives 0.078% (n = 340,000). AID 504423, 2011;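 active = highest replicate inhibition at or above 60% at 9 µM, even if other replicates fall short; inactive = all replicates below 60% inhibition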;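 also: 0% = neutral control wells and 100% = 4 µM acridine orange control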
Keap1-Nrf2 PPI – Keap1-Nrf2 protein-protein interaction inhibitors, primary screen, biochemical, fluorescence polarization, single point | Kelch-like ECH-associated protein 1 (Homo sapiens), Q14145 | actives 0.15% (n = 340,000) | AID 504523, 2011 | Keap1 Kelch-Nrf2 peptide fluorescence polarization, 1536-well | inhibition, % at 9.4 µM; in the data active = inhibition above about 12%;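 also: human Keap1 Kelch domain with fluorescein labeled Nrf2 9mer peptide probe; 0% = neutral control wells and 100% = peptide positive control; higher means more block of Keap1 binding to Nrf2 peptide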
IDE inh – human IDE inhibitors in live cells, primary screen, fluorescence polarization, HEK cells, FAbetaB substrate. Insulin-degrading enzyme (Homo sapiens), P14735. actives 0.41% (n = 320,000). FAbetaB cleavage. inhibition, % at 5.59 µM. AID 434962, 2010;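 active = percent inhibition above the average of all tested compounds plus 3 SD, set per screening campaign, cut at about 16% in these data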;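 also: IDE supplied by intact live HEK cells; FP after avidin binding of uncleaved biotin substrate so inhibition keeps polarization high; 0% = DMSO wells and 100% = 60 µM reference IDE inhibitor Ii1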
RTF Ca sens act – cardiac RTF calcium sensitivity activators, primary screen, biochemical, IANBD-TnC fluorescence, EC20 calcium | Troponin I, cardiac muscle (Homo sapiens) + Troponin T, cardiac muscle (Homo sapiens) + … | IANBD-labeled TnC RTF fluorescence at EC20 calcium; 0% EC20 calcium, 100% full calcium | activation, % at 7.2 µM | actives 0.24% (n = 340,000) | AID 493008, 2010;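 active = activation above the mean over all tested compounds plus 3 SD, cut at about 30% in these data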;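 also: rise in fluorescence read as greater calcium sensitivity of cardiac thin filaments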
RTF Ca sens inh – cardiac RTF calcium sensitivity inhibitors, primary screen, biochemical, IANBD-TnC fluorescence, EC70 calcium; Troponin I, cardiac muscle (Homo sapiens) + Troponin T, cardiac muscle (Homo sapiens) + …; IANBD-labeled cardiac RTF, Ca2+ fluorescence; inhibition, % at 7.15 µM; actives 0.12% (n = 340,000); AID 493244, 2011;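 active = inhibition above the mean inhibition of all tested compounds plus 3 SD, cut at about 17% in these data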;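 also: assay run at fixed EC70 calcium of 1.6 mM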
RTF Ca inh conf – cardiac RTF calcium sensitivity inhibitors, confirmation, biochemical, fluorescence readout. reconstituted cardiac thin filaments. AID 504635, 2011. inhibition, % at 7.15 µM. shares compounds with RTF Ca sens inh. actives 8% (n = 360); in the data active = inhibition above about 18%
DNA intercal 2 – DNA intercalator detection, dose response, counter-screen for C-LANA DNA-binding inhibitor project, biochemical, dry powder; shares compounds with C-LANA FP; Acridine orange-DNA displacement, fluorescence polarization; AC50, µM (top dose mostly 35 µM), for the others: at the top dose activity change, negative = inhibition; 20 tested, under 10 active;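 active = signal drop with an AC50 no more than ten times the top valid dose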
Keap1 Kelch bind – Keap1 Kelch domain binders by thermal stabilisation, dose response, biophysical, thermal shift, RT-PCR instrument, cherry-pick; shares compounds with Keap1-Nrf2 PPI; max delta Tm, degrees C; actives 8% (n = 400); delta Tm; stronger effect = higher value; in the data active = max delta Tm above about 0.48 degrees C
Dye-only ctr – Sypro Orange dye melt without protein, dose response, artefact control for Keap1-Nrf2 interaction inhibitor project, biochemical, thermal shift counterscreen, cherry-pick | shares compounds with Keap1-Nrf2 PPI | Sypro Orange dye-only thermal melt, no protein, delta Tm; top dose 26 µM | delta Tm, degrees C (no concentration beside the values) | 140 tested, under 10 active;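 active = at highest dose tested, delta Tm positive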
* marks the source's active call; other numbers are inactive results.

What do the screens show for `CCC(=O)n1nc(-c2ccc(Cl)cc2)nc1SC`?
IDE act: 2; C-LANA FP: 0; Keap1-Nrf2 PPI: 3; IDE inh: 2; RTF Ca sens act: -1; RTF Ca sens inh: 5

What do the screens show for `CCc1ccccc1NC(=O)CC(NCc1ccccc1)C(=O)O` (stereo not drawn)?
IDE act: 1; C-LANA FP: 2; Keap1-Nrf2 PPI: 2; IDE inh: 0; RTF Ca sens act: 6; RTF Ca sens inh: -1

Results for C=CCn1c(-c2ccc(Cl)cc2)cnc1SC(C)C(=O)NC(N)=O (stereo not drawn) ?
IDE act: -5; C-LANA FP: 2; Keap1-Nrf2 PPI: -1; IDE inh: 7; RTF Ca sens act: 13; RTF Ca sens inh: 6

Results for Nc1c(/C=C2\C=CC(=O)C(O)=C2)c(=O)nc2sc(CC(=O)N3CCCCC3)nn12 ?
DNA intercal 2: 8%

What do the screens show for `CC(Oc1ncnc2ccccc12)C(=O)Nc1cccc(S(=O)(=O)N2CCOCC2)c1` (stereo not drawn)?
IDE act: 2; C-LANA FP: 0; Keap1-Nrf2 PPI: -6; IDE inh: -6; RTF Ca sens act: -9; RTF Ca sens inh: 6

What do the screens show for `O=C(O)c1cc(N2N=C(C(F)(F)F)/C(=C/C=C/c3ccco3)C2=O)ccc1Cl`?
IDE act: -1; C-LANA FP: 113*; Keap1-Nrf2 PPI: 21*; RTF Ca sens act: -62; RTF Ca sens inh: 111*; RTF Ca inh conf: 57*; DNA intercal 2: 20%; Keap1 Kelch bind: 0.68*

How did CN(CC(=O)Nc1ccccc1Cl)C(=O)CSc1nncn1C do in these assays?
IDE act: 3; C-LANA FP: 1; Keap1-Nrf2 PPI: 4; IDE inh: 0; RTF Ca sens act: 5; RTF Ca sens inh: -7

How did c1cnc2ccc3ncccc3c2c1 do in these assays?
IDE act: -3; C-LANA FP: -1; Keap1-Nrf2 PPI: -3; IDE inh: -3; RTF Ca sens act: 6; RTF Ca sens inh: -8

How did Cc1ccc2oc(=O)c3cnn(CC(=O)NCCC(C)C)c3c2c1 do in these assays?
IDE act: -1; C-LANA FP: 0; Keap1-Nrf2 PPI: 31*; IDE inh: 2; RTF Ca sens act: 2; RTF Ca sens inh: -3; Keap1 Kelch bind: -0.17; Dye-only ctr: -26

What do the screens show for `O=C(CSc1nnc(-c2ccccc2)n1Cc1ccco1)Nc1ccc2c(c1)OCCO2`?
IDE act: 1; C-LANA FP: -1; Keap1-Nrf2 PPI: -4; IDE inh: 10; RTF Ca sens act: 1; RTF Ca sens inh: 2

What do the screens show for `CCOC(=O)CSc1ccc(C(=O)NCCCN2CCOCC2)cc1[N+](=O)[O-]`?
IDE act: 1; C-LANA FP: 1; Keap1-Nrf2 PPI: -1; IDE inh: -2; RTF Ca sens act: -8; RTF Ca sens inh: -2

What do the screens show for `O=C1/C(=C/C=C/c2ccco2)SC(=S)N1NS(=O)(=O)c1ccccc1`?
IDE act: -5; C-LANA FP: 110*; Keap1-Nrf2 PPI: 28*; IDE inh: 2; RTF Ca sens act: -40; RTF Ca sens inh: 71*; RTF Ca inh conf: 3; Keap1 Kelch bind: 1.3*

Results for Clc1ccc(-c2nnc3sc(-c4ccc(Br)o4)nn23)cc1 ?
IDE act: 17; C-LANA FP: 107*; Keap1-Nrf2 PPI: 4; IDE inh: -5; RTF Ca sens act: 2; RTF Ca sens inh: -16; DNA intercal 2: 11%

What do the screens show for `CC(C(=O)O)N1C(=O)/C(=C/C=C/c2ccco2)SC1=S` (stereo not drawn)?
IDE act: -6; C-LANA FP: 104*; Keap1-Nrf2 PPI: 13*; IDE inh: 0; RTF Ca sens act: -51; RTF Ca sens inh: 87*; RTF Ca inh conf: 40*; Keap1 Kelch bind: 0.77*; Dye-only ctr: -29

What do the screens show for `COc1ccc(-c2cc(C(F)(F)F)c3c(N)c(C(=O)NCCSC)sc3n2)cc1`?
IDE act: 0; C-LANA FP: 53; Keap1-Nrf2 PPI: 29*; IDE inh: -1; RTF Ca sens act: 63*; RTF Ca sens inh: -77; DNA intercal 2: -27%; Keap1 Kelch bind: -0.1; Dye-only ctr: -27

How did O=c1c2ccccc2sn1-c1ccc(S(=O)(=O)N2CCCCC2)cc1 do in these assays?
IDE act: -45; C-LANA FP: 2; Keap1-Nrf2 PPI: -1; IDE inh: -23; RTF Ca sens act: 0; RTF Ca sens inh: -3

What do the screens show for `O=C1CCCC(O)=C1N=Nc1ccc(C(=O)O)cc1`?
IDE act: 2; C-LANA FP: 71*; Keap1-Nrf2 PPI: 5; IDE inh: -4; RTF Ca sens act: -14; RTF Ca sens inh: 12; DNA intercal 2: 4%

Results for CN(C)S(=O)(=O)c1cc(C(=O)NC2CCSc3ccccc32)ccc1Cl (stereo not drawn) ?
DNA intercal 2: -1%

Results for Cn1c2ccccc2c2cc(/C=N/NC(=O)c3ccc(O)cc3O)ccc21 ?
IDE act: -2; C-LANA FP: -2; Keap1-Nrf2 PPI: -9; IDE inh: 1; RTF Ca sens act: -4; RTF Ca sens inh: -14

Results for CCOC(=O)Nc1nnc(CCc2ccccc2)s1 ?
IDE act: 0; C-LANA FP: -2; Keap1-Nrf2 PPI: -8; IDE inh: 3; RTF Ca sens act: -4; RTF Ca sens inh: -24
